# Laboratory results as given in PubChem BioAssay AID588519 (ICCB-Longwood Screening Facility, Harvard Medical School, 2011).
# Several values for one entry are separate records, joined by “and”; a condition that tells them apart may be missing. Identical values can stand only once. About 1,000 (0.67%) of roughly 150,000 compounds were called active. Rule as the data show it: active = % elongation below about 90%; inactive = the rest, inconclusive results apart. The entries come from a sample that favours actives as a whole.
# Target: Genome polyprotein (Poliovirus type 1 (strain Mahoney)) (UniProt P03300)
# Sequence (P03300 1749-2209 limits assumed): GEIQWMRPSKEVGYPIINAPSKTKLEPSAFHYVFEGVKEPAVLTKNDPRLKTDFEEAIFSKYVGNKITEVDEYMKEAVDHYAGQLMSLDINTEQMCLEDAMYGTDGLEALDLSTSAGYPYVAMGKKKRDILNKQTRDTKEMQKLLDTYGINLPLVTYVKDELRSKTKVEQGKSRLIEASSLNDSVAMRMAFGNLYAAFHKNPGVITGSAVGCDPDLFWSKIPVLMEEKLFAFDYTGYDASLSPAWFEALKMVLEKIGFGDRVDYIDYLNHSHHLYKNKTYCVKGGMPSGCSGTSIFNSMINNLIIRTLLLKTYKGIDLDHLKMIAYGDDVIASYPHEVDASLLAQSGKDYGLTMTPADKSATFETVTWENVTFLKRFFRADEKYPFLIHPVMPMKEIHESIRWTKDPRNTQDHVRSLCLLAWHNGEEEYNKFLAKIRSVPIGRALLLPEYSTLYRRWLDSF
# Assay: poliovirus RdRp elongation inhibitors, primary screen, biochemical, fluorescence polarization, total intensity (AID 588519); as to z-score: compound at 16.7 µg/mL
# Conditions: poliovirus polymerase elongation, stronger effect = lower value; for % elongation: compound at 16.7 µg/mL; for z-score: measured here: FP z-score
# [1] = measured here: total intensity read-out
SMILES,% elongation,z-score,% elongation [1]
COc1ccc(OCCOc2ccccc2F)cc1,104% (inactive),1.2,102%
COC(=O)CC(N)c1ccc(Cl)cc1 (stereo not given),103% (inactive),0.2,106%
COC(CNC(=O)c1ccc2c(c1)N(Cc1cc(C)ccc1C)C(=O)c1ccccc1S2=O)OC (stereo not given),99% (inactive),-1.1,103%
N#Cc1cnn(-c2nc3ccccc3[nH]2)c1N,105% (inactive),0.3,104%
N#Cc1c(N)n(Cc2ccc(Cl)cc2)c2nc3ccccc3nc12,75% (active),-4.3,85%
COc1ccccc1Cn1cccc1C1=NC(C(C)C)CO1 (stereo not given),101% (inactive),0.2,103%
CCCCOC(=O)Nc1nccs1,100% (inactive),-0.4,99%
CCN(CC)CCNC(=O)c1cc2c(=O)oc3ccc(C)cc3c2s1,89% (active),-1.5,89%
CC1(C)CC(=O)C=C(Nc2sc3c(c2C#N)CCCC3)C1,98% (inactive),-1,97%
CC(C)(C)CNC(=S)NN,98% (inactive),-0.9,101%
Cc1ccc2nc(C)cc(Nc3ccccc3)c2c1,101% (inactive),-0.1,105%
COC(=O)c1c(NC(=O)c2cccs2)sc2c1C(C(=O)OC)CC2 (stereo not given),99% (inactive),-0.7,97%
CCOC(=O)c1c(N)sc2c1CC(C)(C)OC2,103% (inactive),0.4,106%
O=C(CSc1ccc(Br)cc1)c1ccco1,97% (inactive),-0.9,89%
CNC(=O)c1sc(NCc2ccccc2OC)nc1C,80% (active),-3.1,89%
O=c1c(C=Nc2cc(Cl)ccc2O)c(O)n(C2CCCCC2)c(=O)n1C1CCCCC1,100% (inactive),0,100%
CN(C)/C=C1/C(=O)Nc2ccccc21,98% (inactive),-0.1,103%
O=C(O)CSc1nnc(-c2ccccc2)n1-c1ccccc1,101% (inactive),-0.2,102%
Cc1ccc2nc(CSc3nnc(-c4ccccc4)o3)cc(=O)n2c1,99% (inactive),-0.7,92%
COc1ccc(-c2cc(C(=O)Nc3sc4c(c3C(N)=O)CCCC4)no2)cc1,100% (inactive),-0.5,102%
Cc1ccc(-n2cc[nH]c(=O)c2=O)cc1,103% (inactive),0.3,102%
CCC1CN2CCC34c5ccccc5NC3C(C)C1CC24 (stereo not given),101% (inactive),0.3,104%
O=C(COC(=O)c1cccs1)NCc1cccs1,100% (inactive),-0.1,101%
CCCC(Nc1cc(Cl)cc(Cl)c1)n1nnc2ccccc21 (stereo not given),104% (inactive),0.1,110%
O=C(CC12CC3CC(CC(C3)C1)C2)Nc1noc2ccccc12,101% (inactive),-0.1,102%
Cc1ccc(NC(=S)Nc2ccc(C)cc2)cc1,76% (active),-4.1,82%
Cc1[nH]c(=O)[nH]c(=O)c1N,100% (inactive),-0.5,100%

SMILES,% elongation,z-score,% elongation [1]
O=C1c2ccccc2C(=O)N1CCN1c2cccc3cccc(c23)S1(=O)=O,100% (inactive),0.1,101%
CC(C)CCSc1nc2ncn(C)c2c(=O)[nH]1,104% (inactive),0.4,108%
CCCCCCn1nnc2sc(-c3ccccc3)cc2c1=O,121% (inactive),2.3,118%
CCOc1ccccc1NC(=O)Cn1c2ncccc2c(=O)n1-c1ccc(C)c(C)c1,107% (inactive),0,105%
Cc1ccccc1CN1CCN(CC(=O)NCc2cccs2)C1=O,98% (inactive),-0.7,103%
CCc1nc(NCc2ccccc2)c(C#N)c2c1COC(C)(C)C2,107% (inactive),0.4,112%
COC(=O)C1=CN(CCc2ccccc2)C=C(C(=O)OC)C1C(=O)OC,107% (inactive),0.6,108%
CC(C)c1ccc(C2CC(=O)N3CN(C4CCCCC4)CSC3=C2C#N)cc1 (stereo not given),81% (active),-3.5,82%
COc1cccc(CN2CCc3nc(SCC(=O)Nc4ccccc4)[nH]c(=O)c3C2)c1,107% (inactive),-0.1,111%
CCN1CCN(C2=Nc3c(Cl)cc(Cl)c4cccc2c34)CC1,45% (inactive),-6.5,247%
O=C(O)CCCN1C(=O)c2ccccc2Sc2ncccc21,101% (inactive),-0.2,105%
S=C(c1ccc(-c2ccccc2)o1)N1CCCCC1,99% (inactive),-0.3,101%
Cc1cccc(-n2c(Cn3ccc(C)n3)n[nH]c2=S)c1,104% (inactive),0.5,105%
COc1ccc(S(=O)(=O)N2CCC(C(=O)N3CCCC3)CC2)cc1OC,99% (inactive),-0.6,100%
CCc1cc(=O)oc2c(C)c3c(cc12)CN(Cc1ccccc1)CO3,100% (inactive),-0.7,104%
CN(C)c1ccc(/C=C(\C#N)NC(=O)c2ccccc2)cc1,103% (inactive),0,108%
CC(C)c1ccc(NC(=O)Cn2c3ncccc3c(=O)n2-c2ccccc2)cc1,33% (active),-5.2,49%
CC[N+](C)(CC)CCC[n+]1c(-c2ccccc2)c2cc(N)ccc2c2ccc(N)cc21,-41% (active) and -58% (active) and 65% (active),-17 and -9.9 and -6.6,-18% and -15% and 39%
O=C1c2ccccc2C(=O)N1CC1OCc2ccccc2CO1,103% (inactive),0.3,110%
CCN(C(=O)CN1CCCCC1)c1nc2ccc(C)cc2s1,102% (inactive),-0.3,103%
COc1ccccc1CNCc1ccc(C(=O)O)s1,108% (inactive),0.4,113%
COC(=O)C(Cc1ccccc1)NC(=O)c1n[nH]c(=O)c2ccccc12 (stereo not given),101% (inactive),-0.2,100%
CSc1nc(=O)n(Cc2ccccn2)c2c1CCC2,101% (inactive),0.1,104%
CCn1c(SCc2cc(=O)oc3cc(NC(C)=O)ccc23)nnc1-c1ccccc1,100% (inactive),-0.5,111%
Sc1ccc2ccccc2c1,90% (active),-1.5,91%
Cc1cc(Sc2nnc(C)s2)c2ccccc2n1,86% (active),-1.5,83%
CCOc1ccccc1CNC(=O)Cn1ncc2c([nH]c3ccccc32)c1=O,102% (inactive),-0.4,103%

SMILES,% elongation,z-score,% elongation [1]
CCn1c(=O)c(=O)n(CC)c2cc(N3CCCCC3)c(NC(=O)c3ccccc3)cc21,101% (inactive),0.2,102%
O=C(O)COc1cc(Br)c(Br)c(Br)c1O,102% (inactive),0.1,92%
O=C(CSc1nc2c(c(=O)[nH]1)CN(Cc1ccc(F)cc1)CC2)Nc1ccccc1Cl,-15% (active),-8.9,19%
CCOC(=O)C1(C(=O)OCC)CCN(S(=O)(=O)c2ccc(C)cc2)c2ccccc2C1=O,107% (inactive),0.2,102%
CCOC(=O)C1(C(=O)OCC)C(c2ccccc2)CC(=O)CC1c1ccccc1 (stereo not given),99% (inactive),-0.3,96%
O=C1CCCCCN1Cc1nnc(SCN2C(=O)c3ccccc3C2=O)n1-c1ccccn1,106% (inactive),0.4,100%
O=c1c(Cl)c(Cl)cnn1-c1nc2ccccc2[nH]1,48% (active),-5.8,58%
CCOc1ccccc1CNC(=O)Nc1cn(CC(C)C)c(=O)c2ccccc12,28% (active),-6,48%
O=C(CSC(=S)N1CCCC1)Nc1ccccc1OC(F)F,105% (inactive),0.5,104%
NS(=O)(=O)c1ccc(CCN(Cc2nc3ccsc3c(=O)[nH]2)Cc2nc3ccsc3c(=O)[nH]2)cc1,111% (inactive),1.1,110%
CC(C)Sc1n[nH]c(=S)n1N,83% (active),-1.9,88%
CCC(=O)Nc1ccc(C(=O)n2nnc3ccccc32)cc1,104% (inactive),1,102%
CCN(Cc1ccccc1)C(=O)c1cccc(N2C(=O)CCC2=O)c1,101% (inactive),-0.5,103%
CCOc1ccc(-c2ccc(NS(=O)(=O)c3ccccc3)cc2)nn1,102% (inactive),0.9,104%
C=C(C)CNC(=S)N=Nc1c(O)n(C)c2ccccc12,98% (inactive),-0.4,101%
NS(=O)(=O)c1ccc(N=Cc2c(O)n(Cc3ccc4c(c3)OCO4)c(=O)c3ccccc23)cc1,100% (inactive),0,105%
Nc1ccc(N=C2C(=O)Nc3ccccc32)cc1,99% (inactive),-0.4,100%
Clc1ccc(/C=N\N2CCN(c3ccccc3)CC2)cc1,108% (inactive),1.3,100%
O=C1CCC(=O)N1C(c1ccccc1)c1ccccc1,104% (inactive),0.6,103%
COc1ccc(O)c(C(=O)c2cnn3c(N)nnc3c2)c1,84% (active),-2.3,84%
CC(=O)Nc1c(C)ccc(NC(=O)C2C(C=C(C)C)C2(C)C)c1C (stereo not given),102% (inactive),-0.1,102%
CCSc1nsc(SCC)c1C(=O)O,88% (active),-1.5,96%
C=CCSc1nnc(NC(=O)CSc2nc(C)cc(=O)[nH]2)s1,88% (active),-4,65%
O=C(Nc1ccc(S(=O)(=O)C(F)F)cc1)c1cccnc1N1CCCC1,102% (inactive),-0.3,104%
CCN(CC)CCN1COc2c(cc(Cl)c3cccnc23)C1,84% (active),-5.8,80%
Cc1cc(/C=C/C(=O)N2CCCC2c2cccs2)c(C)n1Cc1ccco1 (stereo not given),104% (inactive),0.6,98%
